From PubChem
Compounds with a hit are over-represented: about 4.8% of the library has one in this group of screens.
ssDAF-12 act: activators of S. stercoralis DAF-12 nuclear receptor | activation, % at 6.8 µM | AID 652126 | actives 1% (n = 370,000) | HEK293 ssDAF-12/GRIP1 lit1-tk-luc reporter, luminescence; % of 3 µM dafachronic acid response;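 active = activation above the mean over all tested compounds plus 3 SD, cut at about 0.9% in these data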
DAX1 inh-1: NR0B1 (DAX1) inhibition; actives 0.99% (n = 340,000); AID 504766; inhibition, % at 6.75 µM; HEK293 Gal4-DAX1 luciferase reporter, luminescence;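 active = inhibition above the mean over all tested compounds plus 3 SD, cut at about 4.2% in these data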;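 also: inhibition shows as a rise in luminescence from relieved DAX1 repression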
SMARCA2 act: SMARCA2 function activation, primary screen | MG213 cells, MMTV-luciferase reporter, dexamethasone, overnight | activation, % at 9.1 µM | actives 1% (n = 370,000); in the data active = activation above about 7.8%
hcDAF-12 act: activates DAF-12 receptor from parasite H. contortus; HEK293 hcDAF-12 lit1-tk-luc reporter, luminescence; 0% DMSO, 100% Δ7-dafachronic acid; AID 652067; actives 1.4% (n = 370,000); activation, % at 6.8 µM;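 active = activation above the mean of all tested compounds plus 3 SD, cut at about 5.5% in these data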
hgDAF12 agonist: agonists of H. glycines DAF-12 nuclear receptor. HEK293 GAL4-hgDAF12 UAS-luciferase reporter, agonist luminescence; normalized to butyrate control. activation, % at 6.8 µM. actives 1.8% (n = 370,000);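 active = activation above a cutoff set at the mean of all screened compounds plus 3 SD, cut at about 10% in these data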
DAX1 inh-2: inhibitors of DAX1 repression of SF-1 activated StAR promoter. HEK293T StAR-luciferase reporter, SF-1/DAX-1 repression relief. inhibition, % at 6.8 µM. actives 1.1% (n = 370,000). AID 652010;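 active = inhibition above the mean over all tested compounds plus 3 SD, cut at about 3.6% in these data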;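 also: higher inhibition means more luminescence from relief of DAX-1 repression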
DAX1 inh confirm: NR0B1 (human) inhibition, confirmation. shares compounds with DAX1 inh-2. HEK293T StAR-promoter luciferase reporter, SF-1/DAX-1 repression. inhibition, % at 6.8 µM. actives 87% (n = 2,400). AID 652134;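 active = inhibition above the average of every tested compound plus 3 SD, cut at about 3.8% in these data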;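 also: active compounds raise luminescence by relieving repression of the StAR reporter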
Target sequence (P51843 whole entry, looked up): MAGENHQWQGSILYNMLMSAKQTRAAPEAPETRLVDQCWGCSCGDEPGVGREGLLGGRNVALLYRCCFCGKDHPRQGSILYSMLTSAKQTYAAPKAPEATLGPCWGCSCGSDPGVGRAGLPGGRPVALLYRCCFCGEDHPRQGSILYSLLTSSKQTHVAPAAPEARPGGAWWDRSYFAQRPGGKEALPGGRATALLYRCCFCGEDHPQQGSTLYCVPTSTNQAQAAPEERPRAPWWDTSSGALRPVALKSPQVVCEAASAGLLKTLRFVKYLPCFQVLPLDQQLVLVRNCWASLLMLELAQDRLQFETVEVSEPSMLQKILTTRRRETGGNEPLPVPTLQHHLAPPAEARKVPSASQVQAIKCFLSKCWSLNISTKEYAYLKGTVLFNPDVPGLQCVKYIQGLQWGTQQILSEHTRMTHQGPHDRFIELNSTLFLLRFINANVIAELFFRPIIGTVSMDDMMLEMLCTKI
SF1 mutant ctr: nonselective inhibitor or artifact in SF-1 mutant DAX1 counter-screen | inhibition, % at 6.8 µM | HEK293 StAR-luciferase, SF-1 AF2 mutant, luminescence | shares compounds with DAX1 inh-2 | actives 78% (n = 2,400);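 active = inhibition above the mean of all tested compounds plus 3 SD, cut at about 3% in these data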
LXRb hcDAF ctr: LXR-beta agonism as hcDAF-12 counter-screen | 3,400 tested, under 10 active | shares compounds with hcDAF-12 act | AID 743027 | HEK293 Gal4-LXR tk-luc reporter, luminescence, 24 h; normalized: DMSO 0%, positive control 100% | activation, % at 6.8 µM;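 active = mean percent activation of the reporter above a cutoff set as the average over tested compounds plus their standard deviation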
hcDAF12 ag: hcDAF-12 agonism, confirmation assay. actives 61% (n = 3,400). HEK293 hcDAF-12 lit1-tk-luc reporter, luminescence; % of Δ7-dafachronic acid response. shares compounds with hcDAF-12 act. activation, % at 6.8 µM;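 active = mean activation across triplicate tests above the threshold derived from the earlier primary screen, cut at about 5.5% in these data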
hgDAF12 ag: confirmation of H. glycines DAF-12 agonists; shares compounds with hgDAF12 agonist; AID 743050; actives 80% (n = 3,300); HEK293 GAL4-hgDAF12 luciferase reporter, agonist mode; percent of butyrate response; activation, % at 6.8 µM;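 active = mean activation over triplicate wells above the hit cutoff derived from the earlier primary screen, cut at about 11% in these data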
LXR ag 2: LXR-beta agonism as DAF-12 counter-screen; shares compounds with hgDAF12 agonist; HEK293 Gal4-LXR luciferase reporter, 24 h; 3,300 tested, under 10 active; AID 743051; activation, % at 6.8 µM;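 active = mean activation of the triplicate above a set limit carried over from the primary screen, none filed active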
Hits are given with their value; . = inactive; / = no result shown.

SMILES	ssDAF-12 act	DAX1 inh-1	SMARCA2 act	hcDAF-12 act	hgDAF12 agonist	DAX1 inh-2	DAX1 inh confirm	SF1 mutant ctr	hgDAF12 ag	LXR ag 2	others
CCOc1cc2[nH]c(=O)n(Cc3ccc(C(=O)NCCOC)cc3)c(=O)c2cc1OCC	.	.	.	.	.	.	/	/	/	/
CCC1CCC/C1=N\NC(=O)c1ccoc1C (configuration not stated)	.	.	.	.	16.9	11.4	.	.	.	.
CC1=C/C(=C(\c2ccc(O)c(C)c2)c2ccccc2S(=O)(=O)O)C=CC1=O	.	.	.	.	.	.	/	/	/	/
O=C1c2cccc3cccc(c23)C(=O)N1c1ccccc1Cl	.	.	.	.	.	.	/	/	/	/
CC(C)c1ccc(C2c3[nH]c4ccccc4c3C[C@H]3C(=O)N(c4ccccc4C(=O)N4CCC[C@@H]4C(=O)O)C(=O)N23)cc1 (some centres not stated)	.	.	.	.	.	.	/	/	/	/
O=C(NC1=NCCS1)c1sc2cc(Cl)cc(Cl)c2c1Cl	.	.	.	.	.	.	/	/	/	/
CC(C)(C)NC(=O)C(c1cccs1)N(C(=O)c1csnn1)c1cccc(F)c1 (configuration not stated)	.	.	.	.	.	.	/	/	/	/
COc1ccc(C2(C)NC(=O)N(CC(=O)Nc3ccc4c(c3)OCO4)C2=O)cc1OC (configuration not stated)	.	.	.	.	.	.	/	/	/	/
O=C(N=Nc1c(O)[nH]c2ccccc12)Nc1ccccc1	1.2	5.6	.	.	17	5.5	16	7.1	13	.
O=C(Nc1ccc2c(c1)CCC2)Nc1ccccc1F	.	.	.	8.6	16.3	16.2	13.1	8.5	21.8	.	LXRb hcDAF ctr=.;hcDAF12 ag=8.6
C(=N\NC1=Nc2cccc3cccc1c23)/c1ccccc1	4.5	5.7	.	18	23	6.6	13	9.5	27	.	LXRb hcDAF ctr=.;hcDAF12 ag=21
O=C(CSc1nc2ccccc2c(=O)[nH]1)Nc1ccc(C(=O)O)cc1	.	.	.	.	.	.	/	/	/	/
CCC(CO)Nc1ncnc2c1cnn2-c1ccc(OC)cc1 (configuration not stated)	.	.	.	.	16.4	5.1	8.4	4.4	.	.
Cn1c(C(=O)Nc2ccc3c(c2)OCCO3)cc2sccc21	1.2	.	.	9.7	14.9	6.9	8.8	6.8	17.9	.	LXRb hcDAF ctr=.;hcDAF12 ag=.
COc1ccc(N=CC2=C(O)c3ccccc3C2=O)cc1	1.1	.	.	13	11	6.0	.	.	/	/	LXRb hcDAF ctr=.;hcDAF12 ag=6.1
COc1ccc(/C=N/NC(=O)C(=O)N2CCCCCC2)cc1[N+](=O)[O-]	.	.	.	.	.	.	/	/	/	/
COc1ccc(NC(=O)C(NC(=O)Cc2cccs2)c2ccccc2)cc1 (configuration not stated)	.	.	.	.	.	.	/	/	/	/
COc1ccc(C(=O)Nc2nnc(-c3ccco3)s2)cc1	1.1	.	.	7.7	.	6.9	9.0	.	/	/	LXRb hcDAF ctr=.;hcDAF12 ag=7.2
Cc1ccnc(NC(=O)c2sc3ccccc3c2Cl)c1	.	.	.	8.7	16.2	8.0	6.9	.	/	/	LXRb hcDAF ctr=.;hcDAF12 ag=10.0
Cc1cccc(-c2noc(-c3csc([C@@H]4C[C@H](O)[C@@H](CO)O4)n3)n2)c1	.	/	.	.	18	9.8	16	9.5	20	.
Cc1ccc(/C=N/NC(=O)c2n[nH]c3c2CCCC3)cc1	.	/	.	.	.	.	/	/	/	/
CCOc1ccc(/C=N/Nc2ccccn2)cc1	.	.	.	6.0	17	5.8	18	10	19	.
Clc1ccc(C2Nc3cccc4cccc(c34)N2)cc1	.	.	.	.	.	.	/	/	/	/
Cc1cc(N)n2nc(-c3ccccc3)cc2n1	1.7	.	.	12	20	5.8	16	8.2	19	.	LXRb hcDAF ctr=.;hcDAF12 ag=6.9
O=C(CSCSCC(=O)Nc1ccc2c(c1)OCO2)Nc1ccc2c(c1)OCO2	.	.	.	.	.	.	/	/	/	/
SMILES	ssDAF-12 act	DAX1 inh-1	SMARCA2 act	hcDAF-12 act	hgDAF12 agonist	DAX1 inh-2	DAX1 inh confirm	SF1 mutant ctr	hgDAF12 ag	LXR ag 2	others
O=C(C(=O)N1CCC(CNS(=O)(=O)c2ccc(F)cc2)CC1)c1cccs1	.	/	.	.	.	.	/	/	/	/
N/C(=N\OC(=O)c1ccc2ccccc2c1)c1ccncc1	1.1	5.2	.	7.1	16.9	5.2	10.2	6.2	13.6	.	LXRb hcDAF ctr=.;hcDAF12 ag=.
CN1CCN(C(=O)C2Cc3c(-c4cccc(F)c4)ccnc3O2)CC1 (configuration not stated)	.	/	.	.	.	.	/	/	/	/
Cc1ccc(C=Cc2ccccn2)cc1	.	4.5	.	.	13.2	7.5	11.7	4.9	20.3	.
Cc1ccc2nc(-c3ccc(C#N)cc3)c(Cc3ccccn3)n2c1	.	/	.	.	.	.	/	/	/	/
COc1ccc(C(=O)NC(=O)NC2(C(Cl)(Cl)Cl)OCCO2)cc1	1.0	.	.	9.7	25	12	16	6.0	20	.	LXRb hcDAF ctr=.;hcDAF12 ag=9.1
CC(=O)N[C@@H]1[C@@H](O)[C@@H]2OC(c3ccccc3)OC[C@H]2O[C@@H]1N=[N+]=[N-] (some centres not stated)	.	.	.	.	.	.	/	/	/	/
O=C(O)Cn1c(=O)c2c(c3ccccc31)CCC2	.	.	.	.	.	.	/	/	/	/
Cn1cccc1C(=O)Nc1ccc(N2CCOCC2)cc1	.	.	.	.	18	8.2	8.3	4.4	16	.
CCOC(=O)C1=C(N)c2ccccc2CC1C1CCCC1 (configuration not stated)	.	.	.	.	.	.	/	/	/	/
Cc1cc(C)n2nc(-c3ccc(F)cc3)cc2n1	2.9	.	.	9.5	18.4	6.6	13.2	8.5	18.0	.	LXRb hcDAF ctr=.;hcDAF12 ag=12.2
CCOC(=O)c1sc2nc(CC(=O)OC)nc(NCCN(CC)CC)c2c1C	.	.	.	.	.	.	/	/	/	/
O=C1C(C=Nc2ccc(F)cc2)=C(O)c2ccccc21	.	.	.	8.9	22.1	5.3	19.2	8.7	20.4	.	LXRb hcDAF ctr=.;hcDAF12 ag=9.5
